ELG1 repair inh: qHTS screen for small molecules that inhibit ELG1-dependent DNA repair in human embryonic kidney (HEK293T) cells expressing luciferase-tagged ELG1; HEK293T ELG1-luciferase reporter, luminescence, 16 h; DNA damage induced by 5-fluorouridine; Potency, µM (series often up to 46.1 µM), for inactives: at the top dose activity change, negative = inhibition, hits mostly inhibitors; 330,000 tested, 2.3% active; further: on the % scale 0 is the no-effect control and ±100 the full control effect; nearly all actives have a fitted effect of over 55% in size
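Quantitative HTS, concentration-response format. 2,000 cells/well co-treated with 5-fluorouridine and compound, 16 hr in 5% CO2 at 37 °C; ONE-Glo luminescence read after 30 min.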
Rab9 promoter act: qHTS Assay for Rab9 Promoter Activators | Huh7 Rab9 promoter-luciferase reporter, luminescence, 24 h | Potency, µM (highest dose often 9.22 µM), inactives show at the top dose activation, negative = inhibition, usual class: activators | 320,000 tested, 2.8% active; further: % of control where 0% means no effect; nearly all actives have a fitted effect of over 60% in size
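Luminescence from Amplite-detected luciferase (10 minutes, ambient) reports Rab9 promoter activation. Before that, stable Rab9-luciferase Huh7 cells (1500/well, reduced-serum OP-MEM I plus 10% FBS) were exposed to compound for 24 hours at 37C.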
SMN2 splice up: qHTS Assay for Enhancers of SMN2 Splice Variant Expression; 210,000 tested, 2.8% active; HEK293 SMN2-luciferase splicing reporter, luminescence, 30-36 h; Potency, µM (series often up to 46.1 µM), for the others: at the top dose activity change, positive = activation, most hits filed as activators; further: % of control where 0% means no effect; nearly all actives have a fitted effect of over 55% in size
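qHTS luciferase splicing reporter: luminescence rises when SMN2 exon 7 is included in transfected HEK293 cells. Compound exposure lasted 30-36 h at 37C, with 4.5 mM final sodium butyrate as control, followed by a ONE-Glo read.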
NPC1 promoter act: qHTS Assay for NPC1 Promoter Activators; Potency, µM (highest dose often 9.22 µM), inactives show at the top dose activation, usual class: activators; 320,000 tested, 2.4% active; Huh7 NPC1 promoter luciferase reporter, 24 h; further: % of control where 0% means no effect; nearly all actives have a fitted effect of over 60% in size
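Stably transfected Huh7 (NPC1 promoter→luciferase), 1500 cells/well in Opti-MEM + 10% FBS, 2 h settle, then compound 24 h at 37 °C. Luminescence after 10 min with Amplite reagent.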
FLuc modulator: qHTS profiling assay for firefly luciferase inhibitor/activator using purifed enzyme and Km concentrations of substrates (counterscreen for miR-21 project); Luciferin 4-monooxygenase (Photinus pyralis), P08659; purified FLuc, Km substrates, luminescence inhibition; Potency, µM (series often up to 57.5 µM), for inactives: at the highest dose activity change, negative = inhibition, most hits filed as inhibitors; 360,000 tested, 6.9% active;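 further: plate controls were vehicle for no effect and reference inhibitor for full effect; nearly all actives have a fitted effect of over 55% in size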
Target sequence (P08659 whole entry, looked up): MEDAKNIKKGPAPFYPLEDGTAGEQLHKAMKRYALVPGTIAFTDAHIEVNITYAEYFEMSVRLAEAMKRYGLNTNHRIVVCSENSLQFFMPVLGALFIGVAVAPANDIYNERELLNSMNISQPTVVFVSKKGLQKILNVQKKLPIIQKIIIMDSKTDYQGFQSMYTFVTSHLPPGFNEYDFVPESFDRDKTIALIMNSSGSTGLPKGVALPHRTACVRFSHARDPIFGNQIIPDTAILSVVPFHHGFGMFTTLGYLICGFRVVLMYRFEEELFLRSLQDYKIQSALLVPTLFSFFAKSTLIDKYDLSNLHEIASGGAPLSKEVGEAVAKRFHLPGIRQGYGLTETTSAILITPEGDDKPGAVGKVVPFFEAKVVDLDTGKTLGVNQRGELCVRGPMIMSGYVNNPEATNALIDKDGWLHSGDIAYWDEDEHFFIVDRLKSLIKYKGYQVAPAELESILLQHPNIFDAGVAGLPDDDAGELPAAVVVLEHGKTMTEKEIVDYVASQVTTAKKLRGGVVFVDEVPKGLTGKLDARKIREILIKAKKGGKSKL
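Purified P. pyralis luciferase (10nM final) with 10uM D-luciferin and 10uM ATP (Km levels) in 50mM Tris acetate pH 7.5, 10mM Mg acetate, 0.01% Tween-20, 0.05% BSA; qHTS 6-point titration, ~60 µM downward; luminescence read.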
ELG1 genotox: qHTS screen for small molecules that induce genotoxicity in human embryonic kidney (HEK293T) cells expressing luciferase-tagged ELG1; HEK293T ELG1-luciferase reporter, luminescence, 16 h; Potency, µM (titrated, usually from 46 µM), without a hit: at the highest dose activity change, positive = activation, most hits filed as activators; 330,000 tested, 1.3% active; AID 504466, 2011; further: % of control where 0% means no effect; nearly all actives have a fitted effect of over 60% in size
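Luminescence read-out: rising ELG1-luciferase signal, reflecting elevated ELG1 protein under genetic stress, flags genotoxic compounds. Cells were treated for 16 hr at 37 °C before ONE-Glo detection.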
Numbers without * were called inactive; ? = inconclusive; . = no result given. Compounds with a hit are over-represented: about 9.3% of the library has one in this group of screens. The call rests on the fitted dose curve; in most records, active means well fitted curve in the direction sought with a large enough effect; inconclusive means small, poorly fitted or top-dose-only effect, or another doubt; inactive means no such curve, though single readings can be large; an effect the other way counts as inactive or inconclusive. Potency means the concentration at half of the fitted maximal effect.

SMILES	ELG1 repair inh	Rab9 promoter act	SMN2 splice up	NPC1 promoter act	FLuc modulator	ELG1 genotox
O=C(NCc1cccs1)c1nc2c(nnn2Cc2ccccc2Cl)c(=O)[nH]1	16.4µM*	-42.7%	-87.4%	-34.6%	-17.7%	-4.8%
O=C1CCS/C(=N\N=C\c2ccc(Cl)cc2Cl)N1	?	?	.	?	19µM*	?
COc1ccc(-c2ncncc2-c2ccccc2)c(O)c1	?	5.7%	.	0.0%	-1.6%	-11.9%
CCOC(=O)N1CCN(S(=O)(=O)c2ccc(OC)c(Br)c2)CC1	?	2.3%	.	4.0%	0.5%	0.7%
Cc1ccccc1OCC(=O)Nc1c2c(nn1C(C)(C)C)CS(=O)(=O)C2	7.1%	4.3%	.	-0.4%	4.2%	-0.8%
CCCN(Cc1nnc(-c2ccccc2Cl)o1)C(=O)COc1ccc(Cl)cc1	-12.3%	-3.3%	.	-1.1%	2.8%	0.5%
Cc1cc(C(=O)CN2C(=O)NC3(CCCCCC3)C2=O)c(C)n1C	?	?	.	25.4%	?	8.9%
Cc1nn(-c2nc3ccccc3[nH]2)c(N)c1-c1ccc(Cl)cc1	?	3.55µM*	?	?	8.49µM*	7.6%
CCn1c(C)nc2cc(C(=O)NNC(=O)c3ccc(C)cc3)ccc21	?	?	.	26.4%	?	?
COc1ccccc1OCCCC(=O)Nc1nccs1	?	2.24µM*	.	?	12µM*	?
CCOC(=O)c1sc(-c2ccc(Br)cc2)cc1N	?	2.82µM*	12.6µM*	2.24µM*	4.78µM*	?
COc1cccc(OCc2cc(C(=O)NCc3ccccn3)no2)c1	?	2.82µM*	.	?	15.1µM*	16.4µM*
CCN1/C(=C/C(C)=C/c2sc3ccccc3[n+]2CC)Sc2ccccc21	1.83µM*	-35.9%	-77.7%	-44.8%	?	-15.4%
Cc1cc(C(=O)CN2C(=O)NC3(CCCc4ccccc43)C2=O)c(C)n1Cc1cccs1 (configuration not stated)	-22.2%	2.1%	9.6%	11.7%	6.01µM*	11.4%
O=S(=O)(NCCN1CCCC1)c1ccc(C(F)(F)F)cc1	2.9%	2.5%	.	-4.6%	-0.7%	0.8%
c1ccc(Cc2nnc(-c3ccccc3)o2)cc1	?	?	?	?	23.9µM*	3.26µM*
CC(C)(C)NC(=O)NC(=O)COc1ccccc1C#N	?	1.58µM*	?	3.98µM*	8.49µM*	1.3µM*
O=C1CC(c2ccccc2)CC(=NCCO)/C1=C(\O)CCCN1C(=O)c2ccccc2C1=O (configuration not stated)	-13.3%	-0.3%	37.5%	-2.1%	-9.1%	-4.8%
CCC(=O)Nc1ccc2c(c1)Cc1cc(NC(=O)CC)ccc1-2	?	?	.	29.4%	1.8%	?
COc1cc(/C=N/NC(=O)c2cc(-c3ccccc3)nc3ccccc23)cc(OC)c1O	?	1.8%	.	-5.1%	23.9µM*	-2.5%
COC(=O)CNC(=O)C1CCC(CNS(=O)(=O)c2cccc3nsnc23)CC1 (configuration not stated)	16.1%	-6.7%	.	-1.4%	1.9%	1.1%
CCOC(=O)c1sc(S(C)(=O)=O)c2c1CCc1conc1-2	-8.2%	-1.7%	.	-4.1%	1.3%	-4.6%
CC(=O)C(C)Oc1ccc2c3c(c(=O)oc2c1)CCCC3 (configuration not stated)	?	24.2%	-3.9%	22.1%	15.1µM*	?
O=C(Nc1nc2ccccc2[nH]1)c1ccc(Br)o1	?	?	12.6µM*	?	9.53µM*	?
CCCc1cc2c(=O)c(-c3ccc4c(c3)OCCO4)c(C)oc2cc1OS(C)(=O)=O	13µM*	2.2%	-73.6%	-0.8%	-7.4%	-9.2%
SMILES	ELG1 repair inh	Rab9 promoter act	SMN2 splice up	NPC1 promoter act	FLuc modulator	ELG1 genotox
Cc1cccc(OCC(=O)Nc2ccc3nc(SCc4ccccc4)sc3c2)c1	.	.	.	.	2.6%	.
N#CCc1c(C#N)c(N)nc(N2CCN(S(=O)(=O)c3ccccc3)CC2)c1C#N	9.2µM*	0.0%	-1.3%	-0.5%	2.8%	0.2%
N#Cc1c(/N=C\c2ccc(O)c([N+](=O)[O-])c2)sc2c1CCCC2	5.3%	?	.	28.1%	?	11.2%
CC(C)N(C(=O)CSc1nc2ccccc2n1Cc1ccc(F)cc1)C(C)C	18.4µM*	-7.3%	-41.8%	0.7%	0.4%	-12.8%
Cc1cc(C)c(S(=O)(=O)Nc2cc(Cl)c3oc4c(c3c2)C(=O)CCC4)cc1C	.	.	2.6%	.	-7.4%	.
COc1ccccc1-c1ccc(SCC(=O)NC2CCCC2)nn1	?	1.4%	.	-1.7%	0.4%	16.4%
COCc1nnc(NC(=O)COc2ccc3c(c2)OCO3)s1	-1.0%	-4.9%	.	-3.2%	-12.3%	12.1%
COc1ccccc1C(=O)Nc1ccc(OCC(=O)N2CCCCC2C)cc1 (configuration not stated)	-6.8%	-0.2%	.	-4.8%	12µM*	1.0%
Cc1ccnc2c1ccc1cccnc12	?	-19.0%	.	-17.1%	-12.5%	15.0%
O=C(O)c1ccc(-c2nnc(-c3ccc([N+](=O)[O-])cc3)o2)cc1	-9.5%	4.5%	.	-0.5%	-7.7%	-0.6%
Cc1ccc(C(=O)/C=C2\NCC(C)NC2=O)cc1 (configuration not stated)	?	0.316µM*	14.5%	0.316µM*	1.2µM*	?
Cc1c(NC(=O)c2cccs2)cccc1C(=O)O	?	?	10.4%	?	15.1µM*	12.1%
Cc1nn(-c2ccc(Cl)cc2)c(=O)c2ccccc12	?	2.82µM*	12.6µM*	4.47µM*	16.9µM*	?
O=[N+]([O-])c1ccc(N/N=C/c2cn(-c3ccccc3)nc2-c2ccccc2)cc1	?	28.8%	-26.3%	20.5%	2.69µM*	?
CC(C)N(C(=S)Nc1cc(S(=O)(=O)N2CCOCC2)ccc1Cl)c1ccccc1	?	0.1%	3.6%	-1.5%	-2.0%	-1.1%
Cc1ccc(C2=N/C(=C\N(C)C)C(=O)O2)cc1	?	?	15.8%	?	15.1µM*	14.6µM*
N#CCC(=O)Nc1ccc(C(F)(F)F)cc1N1CCOCC1	2.9%	2.0%	3.2%	1.8%	-6.4%	2.6%
C=CCc1cccc2cc(-c3nc4ccc(C(=O)O)cc4[nH]3)c(=O)oc12	.	.	.	.	0.426µM*	.
CCOC(=O)N1CCN(C(=O)C(C)N(c2ccc(Oc3ccccc3)cc2)S(C)(=O)=O)CC1 (configuration not stated)	6.51µM*	-22.1%	-105.2%	-6.9%	9.3%	1.0%
COc1ccc(NC(=O)c2oc3ccccc3c2NC(=O)c2ccco2)cc1	10.3µM*	-5.3%	-1.7%	-1.6%	13.5µM*	-8.9%

Screening data as filed in PubChem.
